# Measurements from PubChem BioAssay (Tox21).
# Records with an inconclusive call do not appear. Where a call stands in place of a potency, no number is given. Calls of active or inactive are those of the source. The call rests on the fitted dose curve; in most records, active means well fitted cell-killing curve with a large enough effect in the repeat runs; inconclusive means weak or mixed curves, or effect the other way; inactive means flat fitted curve, though single readings scatter.
# Assays:
# [1] = cAMP Responsive Elements (CRE) small molecule antagonists, cell-based qHTS assay: qHTS cell viability counter screen (AID 2060913); further: nearly all actives have a fitted effect of over 40% in size
# How it was run: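 Steps: cells plated and held 18 hrs at 37 C/5% CO2; compounds and NKH477 (0.25 uM final) added; 3 hrs incubation; reporter substrate read; CellTiter-Glo added to measure cytotoxicity by luminescence.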
# [2] = cAMP Responsive Elements (CRE) small molecule agonists, cell-based qHTS assay: qHTS cell viability counter screen (AID 2060914);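 further: viability read after 3 h of compound exposure; nearly all actives have a fitted effect of over 50% in size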
# How it was run: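 CRE-bla HEK 293T cells, plated 18 h at 37 °C, were exposed to compounds for 3 h at 37 °C/5% CO2. Viability was then measured in the same wells by CellTiter-Glo luminescence after 30 min at room temperature.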
SMILES,Potency [1],Potency [2]
Cl/C=C/CCl,inactive,inactive
CCCCC(CC)COC(=O)c1ccc(C(=O)OCC(CC)CCCC)c(C(=O)OCC(CC)CCCC)c1 (centres undefined),inactive,inactive
Fc1cccc(Cl)c1CCl,inactive,inactive
Nc1c(Cl)cc([N+](=O)[O-])cc1Cl,inactive,inactive
O=[N+]([O-])O.O=[N+]([O-])O.[Cd],inactive,inactive
CC(C)CC(C)Nc1ccc(Nc2ccccc2)cc1 (centres undefined),inactive,inactive
C=CCc1cc(OC)c2c(c1)OCO2,inactive,inactive
Cc1ccc(CCl)cc1,inactive,inactive
CCOC(=O)N(C)N=O,inactive,inactive
CC(C)NCC(O)c1ccc([N+](=O)[O-])cc1 (centres undefined),inactive,inactive
CNC(=O)Oc1c(C(C)(C)C)cc(C)cc1C(C)(C)C,inactive,inactive
C=CCO,inactive,inactive
CC(=O)CCc1ccc2c(c1)OCO2,inactive,inactive
CCC(=O)c1ccc(Cl)cc1,inactive,inactive
NNC(=O)c1cccnc1,inactive,inactive
CCCCCOC(=O)c1ccccc1C(=O)OCCCCC,inactive,inactive
CNCC(O)c1ccc(O)cc1 (centres undefined),inactive,inactive
CN(C)C(=O)C(c1ccccc1)c1ccccc1,inactive,inactive
CC[C@@H](CO)NC(=O)[C@@H]1C=C2c3cccc4c3c(cn4C)C[C@H]2N(C)C1,inactive,inactive
CC(Cc1ccc(O)cc1)NCC(O)c1cc(O)cc(O)c1 (centres undefined),inactive,inactive
CC(C)(Cl)[N+](=O)[O-],inactive,inactive
CC(C)c1ccc(O)cc1,inactive,inactive
